Measured values from the supplement of paper PMC10849652.
Of roughly 8,800 targets only a part is listed; those with a hit were picked by preference. About 0.5% of all pairs of compound and target were hits.

Columns and labels:
Test in all cases: log2 fold change, soluble protein after heating vs DMSO (PISA); higher = thermal stabilisation; K562 lysate, 10 uM; active = over 0.2 and 3.5 SD of the protein, either way, in both replicates (recomputed)
[1] = compound: C1=CC=C(C=C1)[C@H](COC2=CC3=C(C=C2)NC(=O)N3)NC(=O)C4=CC=CN(C4=O)CC5=CC(=C(C=C5)F)F
In short: (§1)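 K562 pellets were dounce-homogenised in PBS pH 7.4 with 1 mM MgCl2, and the crude extract at 1 mg/mL protein was treated with 10 μM compound for 30 min. Aliquots were heated for 3 min across 48°C-58°C, pooled, and brought to 0.5% NP-40 at 4°C; soluble protein was the supernatant after 21,000xg for 90 min. Soluble protein was quantified by TMTpro 16plex LC-MS/MS with channel sums equalised, and reported as log2 fold change in thermal stability against DMSO controls, with values from duplicates.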

[2] = compound: CC1=C(SC2=C1C(=N[C@H](C3=NN=C(N32)C)CC(=O)N)C4=CC=C(C=C4)Cl)C
In short: as §1

[3] = compound: CC1=C2C(=CC=C1)N=C(N(C2=O)C3=CC=CC=C3C)CN4C=NC5=C(N=CN=C54)N
In short: as §1

[4] = compound: Cc1sc2c(c1C)C(c1ccc(Cl)cc1)=N[C@@H](CC(=O)OC(C)(C)C)c1nnc(C)n1-2
In short: as §1

[5] = compound: c1ccc([C@@H]2C[C@H]2NC2CCNCC2)cc1
In short: as §1

Measured: log2 fold change

ARL8A (UniProt Q96BM9)
Sequence of UniProt Q96BM9 (Q96BM9 whole entry, looked up): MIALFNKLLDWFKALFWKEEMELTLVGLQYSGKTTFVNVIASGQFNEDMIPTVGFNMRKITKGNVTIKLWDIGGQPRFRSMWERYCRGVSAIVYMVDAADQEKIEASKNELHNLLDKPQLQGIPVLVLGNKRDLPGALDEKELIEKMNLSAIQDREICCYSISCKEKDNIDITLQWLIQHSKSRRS
inactive: [1] 0.038 | [2] -0.02 | [3] -0.157 | [4] 0.093 | [5] 0.1

ANKRD52 (UniProt Q8NB46)
inactive: [1] -0.004 | [2] -0.036 | [3] 0.056 | [4] 0.055 | [5] 0.004

ALKBH4 (UniProt Q9NXW9)
inactive: [1] 0.011 | [2] 0.025 | [3] 0.032 | [4] 0.01 | [5] -0.017

ACSL1 (UniProt P33121)
inactive: [1] -0.136 | [2] 0.004 | [3] 0.014 | [4] 0.063 | [5] 0.021

ARMCX3 (UniProt Q9UH62)
Sequence of UniProt Q9UH62 (Q9UH62 whole entry, looked up): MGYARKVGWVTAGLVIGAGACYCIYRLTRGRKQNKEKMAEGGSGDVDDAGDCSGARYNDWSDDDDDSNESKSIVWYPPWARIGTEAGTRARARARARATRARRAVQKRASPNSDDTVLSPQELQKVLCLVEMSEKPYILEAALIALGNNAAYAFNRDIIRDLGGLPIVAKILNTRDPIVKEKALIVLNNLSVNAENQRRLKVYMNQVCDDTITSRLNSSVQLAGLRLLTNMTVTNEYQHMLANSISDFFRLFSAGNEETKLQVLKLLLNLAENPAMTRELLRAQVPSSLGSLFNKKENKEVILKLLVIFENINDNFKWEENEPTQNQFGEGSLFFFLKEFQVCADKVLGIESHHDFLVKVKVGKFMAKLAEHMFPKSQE
inactive: [1] 0.015 | [2] 0.009 | [3] 0.029 | [4] -0.074 | [5] 0.053

AMMECR1 (UniProt Q9Y4X0)
inactive: [1] -0.014 | [2] 0.019 | [3] 0.064 | [4] -0.007 | [5] 0.036

ADAM17 (UniProt P78536)
active: [2] -0.251
inactive: [1] -0.098 | [3] 0.093 | [4] 0.002 | [5] -0.032

ARMCX5 (UniProt Q6P1M9)
Sequence of UniProt Q6P1M9 (Q6P1M9 whole entry, looked up): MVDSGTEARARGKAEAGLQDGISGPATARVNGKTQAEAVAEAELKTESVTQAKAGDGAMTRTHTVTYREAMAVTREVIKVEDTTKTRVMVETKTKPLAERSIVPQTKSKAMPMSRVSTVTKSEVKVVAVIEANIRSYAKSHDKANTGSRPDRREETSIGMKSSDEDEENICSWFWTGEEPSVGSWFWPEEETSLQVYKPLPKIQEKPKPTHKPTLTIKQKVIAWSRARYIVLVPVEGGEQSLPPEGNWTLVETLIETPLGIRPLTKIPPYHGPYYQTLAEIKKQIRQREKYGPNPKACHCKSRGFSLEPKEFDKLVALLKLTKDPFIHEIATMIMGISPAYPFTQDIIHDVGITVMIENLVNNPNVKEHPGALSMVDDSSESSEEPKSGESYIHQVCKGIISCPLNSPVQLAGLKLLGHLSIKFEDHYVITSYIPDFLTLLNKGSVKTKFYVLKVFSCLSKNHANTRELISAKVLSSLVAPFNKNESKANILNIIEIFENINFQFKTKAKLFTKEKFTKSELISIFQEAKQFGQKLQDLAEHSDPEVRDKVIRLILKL
inactive: [1] 0.021 | [2] -0.07 | [3] 0.057 | [4] 0.036 | [5] -0.03

ABCA3 (UniProt Q99758)
inactive: [1] 0.112 | [2] 0.038 | [3] 0.006 | [4] -0.01 | [5] -0.005

ARHGEF2 (UniProt Q92974)
inactive: [1] 0.023 | [2] -0.007 | [3] 0.034 | [4] 0.008 | [5] 0.05

ABCF3 (UniProt Q9NUQ8)
inactive: [1] 0.002 | [2] -0.016 | [3] 0.031 | [4] 0.013 | [5] 0.06

ALDH18A1 (UniProt P54886)
inactive: [1] -0.018 | [2] -0.032 | [3] 0.019 | [4] -0.005 | [5] 0.034

AKR1B1 (UniProt P15121)
inactive: [1] 0.015 | [2] 0.066 | [3] 0.059 | [4] -0.146 | [5] -0.049

ABHD17B (UniProt Q5VST6)
inactive: [1] 0.014 | [2] 0.044 | [3] -0.028 | [4] -0.044 | [5] -0.198

ADAR isoform 4 (UniProt P55265)
inactive: [1] -0.188 | [2] 0.116 | [3] 0.035 | [4] 0.005 | [5] 0.032

ARHGAP6 (UniProt O43182)
Sequence of UniProt O43182 (O43182 whole entry, looked up): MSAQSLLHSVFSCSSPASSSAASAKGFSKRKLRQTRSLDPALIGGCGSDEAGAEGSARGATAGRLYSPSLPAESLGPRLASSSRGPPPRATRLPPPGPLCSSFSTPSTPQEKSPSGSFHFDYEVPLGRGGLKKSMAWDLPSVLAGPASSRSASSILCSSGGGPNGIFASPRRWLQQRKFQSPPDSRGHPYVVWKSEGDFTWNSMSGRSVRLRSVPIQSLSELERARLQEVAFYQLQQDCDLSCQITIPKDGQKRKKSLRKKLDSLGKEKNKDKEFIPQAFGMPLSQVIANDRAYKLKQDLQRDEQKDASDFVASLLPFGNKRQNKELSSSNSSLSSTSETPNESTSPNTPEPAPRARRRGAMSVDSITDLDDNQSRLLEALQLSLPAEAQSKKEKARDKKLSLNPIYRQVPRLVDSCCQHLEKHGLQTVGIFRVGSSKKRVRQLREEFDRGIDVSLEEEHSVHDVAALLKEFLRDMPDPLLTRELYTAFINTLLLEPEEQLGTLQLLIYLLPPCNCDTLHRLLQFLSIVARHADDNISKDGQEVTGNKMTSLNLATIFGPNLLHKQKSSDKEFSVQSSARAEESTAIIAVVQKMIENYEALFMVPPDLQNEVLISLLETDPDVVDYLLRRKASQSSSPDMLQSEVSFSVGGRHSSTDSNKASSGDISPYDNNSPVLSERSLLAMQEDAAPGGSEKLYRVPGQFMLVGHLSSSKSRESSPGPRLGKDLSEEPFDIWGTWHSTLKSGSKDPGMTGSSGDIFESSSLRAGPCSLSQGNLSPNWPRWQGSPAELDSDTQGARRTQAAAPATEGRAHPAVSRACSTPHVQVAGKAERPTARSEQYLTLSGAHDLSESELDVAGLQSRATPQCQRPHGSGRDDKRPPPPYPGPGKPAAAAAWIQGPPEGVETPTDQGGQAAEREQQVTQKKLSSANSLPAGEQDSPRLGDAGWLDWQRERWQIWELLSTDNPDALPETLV
inactive: [1] -0.026 | [2] -0.023 | [3] -0.012 | [4] 0.018 | [5] 0.02

AKT1 (UniProt P31749)
inactive: [1] 0.011 | [2] -0.028 | [3] -0.028 | [4] -0.009 | [5] 0.013

ACBD6 (UniProt Q9BR61)
inactive: [1] 0.014 | [2] 0.019 | [3] -0.009 | [4] -0.045 | [5] -0.022

ARHGAP21 (UniProt Q5T5U3)
inactive: [1] 0.031 | [2] 0.117 | [3] 0.031 | [4] 0.008 | [5] 0.124

ALDH1A1 (UniProt P00352)
Sequence of UniProt P00352 (P00352 whole entry, looked up): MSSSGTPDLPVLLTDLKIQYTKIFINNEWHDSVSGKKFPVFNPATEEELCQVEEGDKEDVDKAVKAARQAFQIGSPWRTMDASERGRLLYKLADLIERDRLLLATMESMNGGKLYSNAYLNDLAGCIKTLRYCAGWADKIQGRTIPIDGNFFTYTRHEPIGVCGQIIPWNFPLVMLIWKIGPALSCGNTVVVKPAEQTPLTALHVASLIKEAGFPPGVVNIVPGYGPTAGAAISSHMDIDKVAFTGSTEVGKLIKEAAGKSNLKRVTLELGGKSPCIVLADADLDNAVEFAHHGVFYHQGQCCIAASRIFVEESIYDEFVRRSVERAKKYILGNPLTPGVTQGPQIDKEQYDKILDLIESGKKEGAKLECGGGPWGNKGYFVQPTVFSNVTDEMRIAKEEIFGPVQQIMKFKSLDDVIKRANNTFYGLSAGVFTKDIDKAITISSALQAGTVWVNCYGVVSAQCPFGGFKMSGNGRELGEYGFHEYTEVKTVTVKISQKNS
inactive: [1] -0.032 | [2] 0.006 | [3] -0.028 | [4] -0.011 | [5] 0.045

ACTBL2 (UniProt Q562R1)
inactive: [1] 0.138 | [2] -0.194 | [3] -0.016 | [4] 0.106 | [5] 0.365

ACADS (UniProt P16219)
inactive: [1] -0.015 | [2] 0.069 | [3] 0.054 | [4] 0.013 | [5] 0.003

ACTG1 (UniProt I3L4N8)
inactive: [1] -0.042 | [2] -0.082 | [3] -0.098 | [4] -0.245 | [5] 0.218

ARL13B (UniProt Q3SXY8)
Sequence of UniProt Q3SXY8 (Q3SXY8 whole entry, looked up): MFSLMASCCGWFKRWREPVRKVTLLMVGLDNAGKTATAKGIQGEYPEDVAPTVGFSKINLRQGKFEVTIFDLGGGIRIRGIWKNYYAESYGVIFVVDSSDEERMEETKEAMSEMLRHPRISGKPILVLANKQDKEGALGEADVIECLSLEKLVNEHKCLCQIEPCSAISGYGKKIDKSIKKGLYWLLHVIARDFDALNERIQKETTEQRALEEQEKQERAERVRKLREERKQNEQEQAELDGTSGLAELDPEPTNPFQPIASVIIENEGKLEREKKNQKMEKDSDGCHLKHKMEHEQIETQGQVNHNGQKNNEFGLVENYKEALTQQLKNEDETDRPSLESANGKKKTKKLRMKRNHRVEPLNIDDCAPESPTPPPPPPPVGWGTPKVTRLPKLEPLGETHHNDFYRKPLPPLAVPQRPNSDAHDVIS
inactive: [1] 0.087 | [2] 0.03 | [3] 0.012 | [4] 0.019 | [5] 0.145

ANXA5 (UniProt P08758)
inactive: [1] 0.031 | [2] 0.016 | [3] 0.013 | [4] 0.033 | [5] 0.075

ARAF (UniProt P10398)
inactive: [1] 0.012 | [2] -0.002 | [3] -0.078 | [4] 0 | [5] 0.002

AMD1 (UniProt P17707)
inactive: [1] -0.027 | [2] 0.01 | [3] -0.017 | [4] 0.005 | [5] -0.019

AMPD3 isoform 4 (UniProt Q01432)
Sequence of UniProt Q01432 (Q01432 whole entry, looked up): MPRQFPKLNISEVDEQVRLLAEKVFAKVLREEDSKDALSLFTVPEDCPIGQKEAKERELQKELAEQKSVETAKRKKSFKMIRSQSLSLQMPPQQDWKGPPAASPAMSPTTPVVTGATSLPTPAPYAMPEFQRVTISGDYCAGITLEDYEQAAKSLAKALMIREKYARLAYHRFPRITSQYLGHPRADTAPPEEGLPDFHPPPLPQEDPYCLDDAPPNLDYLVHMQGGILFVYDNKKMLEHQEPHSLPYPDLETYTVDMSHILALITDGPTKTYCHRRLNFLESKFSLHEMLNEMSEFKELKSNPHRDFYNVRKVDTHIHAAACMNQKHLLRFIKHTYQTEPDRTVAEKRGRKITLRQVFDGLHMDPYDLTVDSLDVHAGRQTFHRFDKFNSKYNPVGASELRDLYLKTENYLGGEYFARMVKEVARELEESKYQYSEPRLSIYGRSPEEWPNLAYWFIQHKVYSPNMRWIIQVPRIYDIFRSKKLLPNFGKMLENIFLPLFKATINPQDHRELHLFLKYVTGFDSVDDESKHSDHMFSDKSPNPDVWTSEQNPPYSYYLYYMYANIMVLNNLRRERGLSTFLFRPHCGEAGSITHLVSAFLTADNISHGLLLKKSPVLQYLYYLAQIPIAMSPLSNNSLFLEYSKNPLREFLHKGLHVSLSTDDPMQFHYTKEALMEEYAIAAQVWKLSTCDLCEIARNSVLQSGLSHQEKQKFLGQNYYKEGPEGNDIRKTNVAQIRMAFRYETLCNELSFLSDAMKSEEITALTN
inactive: [1] 0.02 | [2] -0.021 | [3] -0.012 | [4] 0.018 | [5] 0.093

ADRM1 (UniProt Q16186)
inactive: [1] -0.005 | [2] 0.007 | [3] -0.001 | [4] -0.026 | [5] 0.016

ABL1 isoform 2 (UniProt P00519)
inactive: [1] -0.042 | [2] -0.065 | [3] 0.067 | [4] -0.017 | [5] 0.102

AKT2 (UniProt P31751)
inactive: [1] 0.011 | [2] 0.003 | [3] 0.031 | [4] 0.02 | [5] 0.028

ACADM isoform 2 (UniProt P11310)
inactive: [1] -0.071 | [2] -0.035 | [3] 0.043 | [4] 0.017 | [5] 0.013

ANLN (UniProt Q9NQW6)
inactive: [1] 0.04 | [2] -0.014 | [3] 0.053 | [4] 0.015 | [5] 0.005

ASB6 (UniProt Q9NWX5)
inactive: [1] 0.012 | [2] 0.125 | [3] 0.005 | [4] 0.016 | [5] 0.028

ACAT1 (UniProt P24752)
inactive: [1] -0.007 | [2] 0.029 | [3] -0.016 | [4] 0.031 | [5] 0.024

ADK (UniProt P55263)
inactive: [1] 0.059 | [2] -0.035 | [3] 0.051 | [4] -0.036 | [5] -0.133

ABL2 (UniProt P42684)
inactive: [1] -0.026 | [2] 0.016 | [3] 0 | [4] -0.14 | [5] -0.105

APEX1 (UniProt P27695)
inactive: [1] 0.055 | [2] 0.007 | [3] -0.007 | [4] 0.086 | [5] 0.131

ALG13 (UniProt Q9NP73)
inactive: [1] -0.015 | [2] -0.018 | [3] 0.09 | [4] 0.037 | [5] -0.087

ARFGAP1 (UniProt Q8N6T3)
Sequence of UniProt Q8N6T3 (Q8N6T3 whole entry, looked up): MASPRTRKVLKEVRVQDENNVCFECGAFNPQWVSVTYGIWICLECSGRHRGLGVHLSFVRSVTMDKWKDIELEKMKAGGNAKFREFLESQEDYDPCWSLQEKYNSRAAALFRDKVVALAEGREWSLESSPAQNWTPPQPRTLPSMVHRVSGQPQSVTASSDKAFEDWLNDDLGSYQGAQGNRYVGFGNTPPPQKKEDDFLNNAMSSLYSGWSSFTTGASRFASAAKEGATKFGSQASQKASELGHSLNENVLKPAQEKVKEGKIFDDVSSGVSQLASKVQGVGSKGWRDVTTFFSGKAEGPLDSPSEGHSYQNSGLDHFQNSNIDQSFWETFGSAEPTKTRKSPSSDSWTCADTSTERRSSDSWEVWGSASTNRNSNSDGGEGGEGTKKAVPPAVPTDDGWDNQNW
inactive: [1] 0.037 | [2] -0.091 | [3] 0.149 | [4] -0.081 | [5] -0.127

AP3D1 isoform 5 (UniProt O14617)
inactive: [1] 0.042 | [2] -0.027 | [3] 0.003 | [4] 0.025 | [5] -0.028

AARS2 (UniProt Q5JTZ9)
inactive: [1] 0.014 | [2] -0.076 | [3] 0.026 | [4] 0.041 | [5] 0.045

AGO4 (UniProt Q9HCK5)
inactive: [1] 0.014 | [2] 0.022 | [3] 0.001 | [4] -0.011 | [5] -0.07

AP4B1 (UniProt Q9Y6B7)
Sequence of UniProt Q9Y6B7 (Q9Y6B7 whole entry, looked up): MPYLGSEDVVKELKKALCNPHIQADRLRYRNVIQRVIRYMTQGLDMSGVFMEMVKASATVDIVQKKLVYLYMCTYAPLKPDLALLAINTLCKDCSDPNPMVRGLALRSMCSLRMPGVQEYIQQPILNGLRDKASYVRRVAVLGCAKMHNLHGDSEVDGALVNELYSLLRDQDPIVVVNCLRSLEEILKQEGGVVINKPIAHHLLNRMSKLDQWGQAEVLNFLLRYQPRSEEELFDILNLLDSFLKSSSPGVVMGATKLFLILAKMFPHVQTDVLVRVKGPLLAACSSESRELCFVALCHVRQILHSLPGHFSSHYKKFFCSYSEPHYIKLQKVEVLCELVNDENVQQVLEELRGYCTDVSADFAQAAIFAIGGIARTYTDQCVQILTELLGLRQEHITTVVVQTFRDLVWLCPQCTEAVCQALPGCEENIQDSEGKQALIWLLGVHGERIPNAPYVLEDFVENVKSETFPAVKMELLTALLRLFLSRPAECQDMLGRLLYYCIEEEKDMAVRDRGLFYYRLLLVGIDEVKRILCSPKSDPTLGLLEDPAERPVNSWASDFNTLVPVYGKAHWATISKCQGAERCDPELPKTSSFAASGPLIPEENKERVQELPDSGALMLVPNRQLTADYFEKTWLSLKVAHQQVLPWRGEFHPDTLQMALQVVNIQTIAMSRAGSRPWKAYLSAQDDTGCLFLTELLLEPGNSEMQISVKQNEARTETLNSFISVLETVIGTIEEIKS
inactive: [1] 0.02 | [2] 0.063 | [3] -0.025 | [4] 0.093 | [5] 0.03

AK2 (UniProt P54819)
inactive: [1] 0.046 | [2] -0.013 | [3] 0.01 | [4] 0.051 | [5] -0.015

ACIN1 isoform 5 (UniProt Q9UKV3)
inactive: [1] -0.002 | [2] 0.019 | [3] 0.013 | [4] -0.01 | [5] 0.012

ANKRD27 (UniProt Q96NW4)
inactive: [1] -0.025 | [2] 0.022 | [3] -0.011 | [4] 0.042 | [5] -0.002

AKAP8 (UniProt O43823)
inactive: [1] -0.02 | [2] 0.073 | [3] -0.016 | [4] -0.009 | [5] -0.014

ANXA11 (UniProt P50995)
inactive: [2] 0.028 | [3] 0.015 | [4] 0.015 | [5] 0.002
active: [1] 0.23

ASCC2 (UniProt Q9H1I8)
inactive: [1] 0.181 | [2] 0.063 | [3] -0.027 | [4] -0.019 | [5] 0.076

ANP32A (UniProt P39687)
inactive: [1] 0.007 | [2] 0.02 | [3] 0 | [4] 0.07 | [5] -0.033

ACACA isoform 4 (UniProt Q13085)
inactive: [1] 0.001 | [2] 0.027 | [3] 0.019 | [4] 0.027 | [5] 0.085

AKR1C3 (UniProt P42330)
inactive: [1] 0.031 | [2] 0.05 | [3] 0.022 | [4] -0.04 | [5] 0.031
